Assay [1] can be described thus: EMT-state selective cytotoxicity in co-culture – imaging, PC-3E GFP, TEM4-18 mCherry, primary screen (AID 1345086).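 On all read-outs here: cells exposed to compound for 72 h before imaging.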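 On red/green cell ratio (normalised): normalised mesenchymal count divided by normalised epithelial count so high means epithelial killing.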 To be noted: PC-3E GFP / TEM4-18 mCherry co-culture, imaging cell counts, at 1 µM; for red/green cell ratio (normalised): actives lie on both sides, counts scaled to control wells, 1 = unselective.
Assay [2] has as its system Aerobactin synthetase IucA (Klebsiella pneumoniae). The assay is described as follows: inhibition of K. pneumoniae IucA enzyme – biochemical, Tocris library, absorbance (AID 1345561; call rule not given here;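 further: 100% = enzyme without compound and 0% = no enzyme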). To be noted: purified IucA enzyme assay, absorbance (OD) read-out; stronger effect = lower value;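 tested at 8 µM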.
The nature of assay [3]: viability loss in pontine glioma line – cell-based, SU-DIPG-XVII, MIPE5.0, CellTiter-Glo, qHTS, dose response (AID 1347060; cut-off not given, nearly all actives have AC50 up to about 26 µM;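 on AC50: cells exposed to compound for 48 hours before viability readout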). To be noted: CellTiter-Glo ATP luminescence. On the technique in general: ATP-based viability assays read luminescence as a measure of living cells.
The nature of assay [4]: viability loss in pontine glioma line – cell-based, SU-DIPG-XIII, MIPE5.0, CellTiter-Glo, qHTS, dose response (AID 1347064; cut-off not given, nearly all actives have AC50 up to about 23 µM). Particulars: CellTiter-Glo ATP luminescence.
[5] abbreviates: measured here: epithelial PC-3E GFP cell survival.
The mark [6] stands for this setting: measured here: mesenchymal TEM4-18 mCherry cell survival.

Where “and” joins values, the source holds several entries; their conditions need not be identical. Equal entries are not always repeated. Inconclusive results are not listed. Calls of active or inactive are those of the source.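 How the source made its calls, unless noted: active means compounds killing one labelled cell type while sparing the other, by normalised counts and ratio limits, not self-fluorescent; inactive means the rest.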

By remaining activity is commonly meant the signal under treatment as a percentage of the control signal. A word on the AC50: it is the midpoint of the concentration-response curve, whichever way the signal moves.

Consider `O=C(O)P(=O)(O)O`, for which the red/green cell ratio (normalised) in assay [1] is 0.82 (inactive). For the same compound, the results for the normalised cell number in assay [1] (setting [5]) and in assay [1] (setting [6]) were 1.21 and 0.99, respectively.
In the case of `COc1cc(C(=O)NCc2ccc(OCCN(C)C)cc2)cc(OC)c1OC`, the red/green cell ratio (normalised) in assay [1] was 0.88 (inactive). Also, the normalised cell number in assay [1] (setting [5]) was found to be 1.34; in assay [1] (setting [6]), 1.18.
With `Cc1cc(C)cc(OCC2CNC(=O)O2)c1` (stereo not drawn), in assay [1], the red/green cell ratio (normalised) is 1.5 (inactive). Also, the normalised cell number in assay [1] (setting [5]) is 0.43; in assay [1] (setting [6]) it was 0.64.
In the same order, the values of `O=C(OCc1ccccc1)c1ccccc1` are 0.83 (inactive), 1.34 and 1.11.
The like results for `CC(C)NNC(=O)c1ccncc1` were, in that order, 0.73 (inactive), 1.3 and 0.95.
In the same order, the values of `NC(=O)NC(=O)Cc1ccccc1` are 1.02 (inactive), 1.19 and 1.21.
`O=C(O)c1cc(O)c(O)c(O)c1`: the red/green cell ratio (normalised) in assay [1] was 0.96 (inactive). The results for the normalised cell number in assay [1] (setting [5]) and in assay [1] (setting [6]) were 1.14 and 1.09, respectively.
In the same order, the values of `NC(N)=NCCN1CCCCCCC1` are 1.06 (inactive), 1.17 and 1.23.
The like results for `CN1Cc2c(N)cccc2C(c2ccccc2)C1` (stereo not drawn) were, in that order, 0.78 (inactive), 1.16 and 0.9.
With `COc1ccc(NS(=O)(=O)c2ccc(N)cc2)nn1`, the red/green cell ratio (normalised) in assay [1] is 1.05 (inactive). Also, the normalised cell number in assay [1] (setting [5]) was 0.94; in assay [1] (setting [6]) it was 0.98.
In the same order, the values of `Cc1ccccc1OCC(O)CO` (stereo not drawn) are 1.04 (inactive), 1.05 and 1.1.
As to `C/C=C1\[C@H]2C=C(C)C[C@]1(N)c1ccc(=O)[nH]c1C2`, the red/green cell ratio (normalised) in assay [1] is 1.22 (inactive). For the same compound, the normalised cell number in assay [1] (setting [5]) is 0.97; in assay [1] (setting [6]) it was 1.18.
For the compound `O=C(O)CCC(=O)c1ccc(-c2ccccc2)cc1`, the red/green cell ratio (normalised) in assay [1] was 1.07 (inactive). Moreover, the normalised cell number was 1.07 in assay [1] (setting [5]) and 1.15 in assay [1] (setting [6]).
The like results for `N=C(N)N` were, in that order, 1.05 (inactive), 0.94 and 0.99.
In the same order, the values of `NC[C@H]1O[C@H](O[C@H]2[C@H](O)[C@@H](O[C@H]3O[C@H](CO)[C@@H](O)[C@H](N)[C@H]3O)[C@H](N)C[C@@H]2N)[C@H](N)[C@@H](O)[C@@H]1O` are 1.19 (inactive), 1.1 and 1.31.
In the same order, the values of `Nc1ccc(S(=O)(=O)Nc2ccc(Cl)nn2)cc1` are 1.19 (inactive), 0.46 and 0.54.
In the case of `Nc1ccc(C(=O)Oc2ccccc2)c(O)c1`, the red/green cell ratio (normalised) in assay [1] is 1.06 (inactive). For the same compound, the normalised cell number was determined as 0.61 in assay [1] (setting [5]) and 0.65 in assay [1] (setting [6]).
The like results for `COc1cc(NS(=O)(=O)c2ccc(N)cc2)ncn1` were, in that order, 1.16 (inactive), 0.74 and 0.86.
In the same order, the values of `CCN(CCCc1ccccc1)CCCc1ccccc1` are 0.99 (inactive), 1.13 and 1.12.
`Cc1cc(C)nc(NS(=O)(=O)c2ccc(N)cc2)n1`: in assay [1], the red/green cell ratio (normalised) was 1.29 (inactive). For the same compound, the results for the normalised cell number in assay [1] (setting [5]) and in assay [1] (setting [6]) were 1.02 and 1.31, respectively.
Take `CCCCC(CC)CN1CN(CC(CC)CCCC)CC(C)(N)C1` (stereo not drawn): in assay [1], the red/green cell ratio (normalised) is 1.02 (inactive). In addition, the figures for the normalised cell number in assay [1] (setting [5]) and in assay [1] (setting [6]) were 0.84 and 0.85, respectively.
In the same order, the values of `COCCc1ccc(OCC(O)CNC(C)C)cc1` (stereo not drawn) are 0.71 (inactive), 1.33 and 0.95.
In the same order, the values of `Cc1ccc(C(=O)c2ccc(CC(=O)O)n2C)cc1` are 0.9 (inactive), 1.11 and 1.
In the same order, the values of `Cc1c(C(N)=O)cc([N+](=O)[O-])cc1[N+](=O)[O-]` are 0.99 (inactive), 0.91 and 0.9.
For the compound `COc1ccc(CN(CCN(C)C)c2ncccn2)cc1`, the red/green cell ratio (normalised) in assay [1] is 1.15 (inactive). Besides, the normalised cell number in assay [1] (setting [5]) was determined as 1.04; in assay [1] (setting [6]) it was 1.2.
The like results for `COc1ccc(C2C(=O)c3ccccc3C2=O)cc1` were, in that order, 0.84 (inactive), 1.14 and 0.96.
Turning to `Oc1cccc2[nH]ccc12`, the red/green cell ratio (normalised) in assay [1] is 0.85 (inactive). Further, the normalised cell number in assay [1] (setting [5]) worked out at 1.31; in assay [1] (setting [6]), 1.12.
The like results for `CCCCCCCCCCCCCCCCCCOCC(O)CO` (stereo not drawn) were, in that order, 1 (inactive), 0.96 and 0.96.
The like results for `CC(C(=O)O)c1ccc2c(c1)[nH]c1ccc(Cl)cc12` (stereo not drawn) were, in that order, 1.13 (inactive), 1.37 and 1.54.
The like results for `Cc1cc(N)c2ccccc2[n+]1CCCCCCCCCC[n+]1c(C)cc(N)c2ccccc21` were, in that order, 0.87 (inactive), 1.15 and 1.
As to `NS(=O)(=O)c1cc2c(cc1Cl)NC(CSCc1ccccc1)=NS2(=O)=O`, the red/green cell ratio (normalised) in assay [1] was 1.25 (inactive). In addition, the normalised cell number in assay [1] (setting [5]) worked out at 1.02; in assay [1] (setting [6]), 1.28.
The like results for `CC1(C)OC(=O)NC1=O` were, in that order, 1.18 (inactive), 1.2 and 1.41.
Take `C=C1c2cccc(O)c2C(O)=C2C(=O)[C@]3(O)C(O)=C(C(N)=O)C(=O)[C@@H](N(C)C)[C@@H]3[C@@H](O)[C@H]12`: the red/green cell ratio (normalised) in assay [1] was 0.93 (inactive). Besides, the normalised cell number in assay [1] (setting [5]) amounted to 0.85; in assay [1] (setting [6]) it was 0.79.
In the same order, the values of `CN(C)CCOC(=O)C(c1ccccc1)C1(O)CCCC1` (stereo not drawn) are 1.07 (inactive), 1.42 and 1.52.
The like results for `CO[C@]12C[C@@H](COC(=O)c3cncc(Br)c3)CN(C)[C@@H]1Cc1cn(C)c3cccc2c13` were, in that order, 1.03 (inactive), 0.95 and 0.99.
In the same order, the values of `CN(C)CCC(c1ccccc1)c1ccccn1` (stereo not drawn) are 1.11 (inactive), 0.86 and 0.95.
Turning to `Cn1c([N+](=O)[O-])cnc1COC(N)=O`, the red/green cell ratio (normalised) in assay [1] is 1 (inactive). The normalised cell number in assay [1] (setting [5]) and in assay [1] (setting [6]) was 1.01 throughout.
Consider `CC(=O)OC/C=C(C)/C=C/C=C(C)/C=C/C1=C(C)CCCC1(C)C`, for which, in assay [1], the red/green cell ratio (normalised) was 0.94 (inactive). The normalised cell number in assay [1] (setting [5]) is 1; in assay [1] (setting [6]) it was 0.94.
Turning to `c1ccc(CN(CC2=NCCN2)c2ccccc2)cc1`, the red/green cell ratio (normalised) in assay [1] was 1.08 (inactive). Further, the figures for the normalised cell number in assay [1] (setting [5]) and in assay [1] (setting [6]) were 1.24 and 1.34, respectively. The remaining activity in assay [2] was 98.2% (inactive).
Regarding `Cc1ccc(C(=O)Nc2ccc(S(=O)(=O)O)c3cc(S(=O)(=O)O)cc(S(=O)(=O)O)c23)cc1NC(=O)c1cccc(NC(=O)Nc2cccc(C(=O)Nc3cc(C(=O)Nc4ccc(S(=O)(=O)O)c5cc(S(=O)(=O)O)cc(S(=O)(=O)O)c45)ccc3C)c2)c1`, in assay [1], the red/green cell ratio (normalised) was 1.23 (inactive) and 0.9 (inactive). For the same compound, the normalised cell number in assay [1] (setting [5]) is 0.96 and 1.07; in assay [1] (setting [6]) it was 1.17 and 0.97. Further, the remaining activity in assay [2] was 38.8% (active). Also, in assay [3], the AC50 is 14.4 µM (active). In assay [4], the call was inactive.
`Cc1nc2sccn2c(=O)c1CCN1CCC(=C(c2ccc(F)cc2)c2ccc(F)cc2)CC1`: the red/green cell ratio (normalised) in assay [1] is 1.18 (inactive). In addition, the figures for the normalised cell number in assay [1] (setting [5]) and in assay [1] (setting [6]) were 1.16 and 1.38, respectively. Besides, the remaining activity in assay [2] is 122% (inactive).
In the case of `O=c1c(O)c(-c2ccc(O)c(O)c2)oc2cc(O)cc(O)c12`, the red/green cell ratio (normalised) in assay [1] was 0.91 (inactive). Also, the normalised cell number came to 1.15 in assay [1] (setting [5]) and 1.04 in assay [1] (setting [6]). Besides, the remaining activity in assay [2] is 113% (inactive). The compound was classed as inactive in assay [3] and in assay [4].
In the case of `Nc1c(Br)cc(Br)cc1CNC1CCC(O)CC1` (stereo not drawn), the red/green cell ratio (normalised) in assay [1] was 0.72 (inactive). Further, the normalised cell number came to 1.16 in assay [1] (setting [5]) and 0.84 in assay [1] (setting [6]). Besides, the remaining activity in assay [2] was 105% (inactive).

Values taken from PubChem BioAssay.
